# EWS-Fli block = blocks EWS/Fli oncoprotein-driven transcription | A673 NR0B1-luciferase reporter, viability-normalised | actives 0.67% (n = 350,000) | inhibition, % at 12.6 µM | AID 651661;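 active means mean inhibition of at least 50% after viability correction, with every replicate also passing that limit; inconclusive means mean reaches 50% but only one of two replicates passes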;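 further: firefly luciferase signal divided by Alamar Blue viability fluorescence both relative to DMSO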
# Shn3 inh set2 = inhibitors of Schnurri-3 3'UTR reporter in osteoblasts. actives 0.52% (n = 360,000). Clone20 osteoblast Shn3 3'UTR firefly luciferase, 24 h. inhibition, % at 12.5 µM;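 active means mean inhibition of at least 75% with every replicate also reaching 75%; inconclusive means mean inhibition at least 75% but some replicate below; inactive means mean inhibition below 75%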;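 further: 0% = median of neutral control wells and 100% = pilot-screen positive control compound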
# TRPM1 prom inh = inhibitors of MITF-driven TRPM1 promoter in melanoma cells | SK-MEL-5 TRPM1 promoter luciferase, 24 h | inhibition, % at 12.5 µM | actives 0.83% (n = 330,000);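 active means mean inhibition across replicates of 60% or more, whatever share of single replicates reaches that level; inconclusive means some that reach 60%, reason not given; inactive means mean inhibition across replicates below 60%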
# ABHD5 PLIN5 PPI = ABHD5-PLIN5 protein interaction inhibition | AID 602281 | Split G. princeps luciferase complementation, luminescence, 4 h | Q00G26+Q8WTS1 | inhibition, % at 4 µM | actives 0.78% (n = 360,000);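 active means inhibition above the mean inhibition across every tested compound plus 3 SD, cut at about 22% in these data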;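 further: 0% = DMSO only wells and the 100% control is not disclosed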
# Target sequence (Q00G26 whole entry, looked up): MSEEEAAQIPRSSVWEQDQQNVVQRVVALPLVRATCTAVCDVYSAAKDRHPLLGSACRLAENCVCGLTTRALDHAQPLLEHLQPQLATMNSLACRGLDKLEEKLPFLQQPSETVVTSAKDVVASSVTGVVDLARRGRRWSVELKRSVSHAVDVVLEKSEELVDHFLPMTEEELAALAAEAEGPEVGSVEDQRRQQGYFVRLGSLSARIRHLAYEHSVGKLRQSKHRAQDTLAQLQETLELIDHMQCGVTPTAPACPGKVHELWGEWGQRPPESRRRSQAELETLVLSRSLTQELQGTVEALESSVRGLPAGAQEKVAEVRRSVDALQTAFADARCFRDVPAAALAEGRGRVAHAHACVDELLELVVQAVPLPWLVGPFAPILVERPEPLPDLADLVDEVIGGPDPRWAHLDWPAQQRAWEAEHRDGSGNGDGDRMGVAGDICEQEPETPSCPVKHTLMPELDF
# Target sequence (Q8WTS1 whole entry, looked up): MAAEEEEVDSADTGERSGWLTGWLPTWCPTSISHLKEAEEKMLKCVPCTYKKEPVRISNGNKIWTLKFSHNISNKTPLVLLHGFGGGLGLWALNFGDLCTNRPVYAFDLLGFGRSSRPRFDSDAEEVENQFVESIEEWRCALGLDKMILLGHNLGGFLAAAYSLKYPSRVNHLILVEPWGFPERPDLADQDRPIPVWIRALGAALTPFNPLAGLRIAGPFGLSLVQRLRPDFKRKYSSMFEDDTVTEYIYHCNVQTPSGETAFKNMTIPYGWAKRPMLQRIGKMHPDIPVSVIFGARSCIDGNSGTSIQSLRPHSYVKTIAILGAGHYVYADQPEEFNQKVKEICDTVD
# Peg3 promoter = reduces Peg3 promoter-driven luciferase expression in HeLa; HeLa PEG-Prom luciferase reporter, luminescence, overnight; inhibition, % at 20 µM; actives 1.7% (n = 360,000); AID 588405;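 active means inhibition of at least 50% at 20 µM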
# PAX8 reporter = PAX8 transcriptional activity inhibition. RMG-I TPO-luciferase reporter, SteadyGlo, 24 h. inhibition, % at 12.6 µM. actives 1.2% (n = 360,000). AID 652154;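 active means mean replicate inhibition at least 60% with every replicate also reaching 60%; inconclusive means only one of the two criteria is met; inactive means mean below 60% and not all replicates reaching 60%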;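 further: luciferase light reporting Pax8 driven TPO promoter activity; plate controls were median of neutral control wells for no effect and mitoxantrone controls for full effect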
# * = called active by the depositor; ? = inconclusive; · = no result shown. The list is not random: actives were taken first. Their share in the collection is about 3%.
SMILES,EWS-Fli block,Shn3 inh set2,TRPM1 prom inh,ABHD5 PLIN5 PPI,Peg3 promoter,PAX8 reporter
C[C@@H]1CCCCO[C@H](CN(C)CC2CCCCC2)[C@H](C)CN([C@@H](C)CO)C(=O)c2cc(NS(=O)(=O)c3ccc(Cl)cc3)ccc2O1,65*,·,·,·,·,104*
Cc1ccc(/C=C/C(=O)Nc2ccc(N(C)C)cc2)o1,·,-67,-113,1,-349,-113
C[C@@H]1CN([C@@H](C)CO)C(=O)c2cc(NC(=O)Nc3ccc(C(F)(F)F)cc3)ccc2O[C@@H](C)CCCCO[C@H]1CN(C)Cc1ccccc1,22,·,·,·,·,66*
O=C(c1cc(COc2ccc3ncccc3c2)on1)N1CCCC(O)C1 (stereo not drawn),-1,53,1,-4,-6,1
Cc1ccccc1C(=O)Nc1ccc2c(c1)OCCO2,16,4,10,-2,-56,6
Cc1ccc(NC(=O)c2cnc(N3CCN(c4ccccn4)CC3)c3ccccc23)c(Br)c1,23,59,38,-5,90*,38
NC(CO)c1csc(Nc2ccc(C(=O)c3ccccc3)cc2)n1 (stereo not drawn),-14,-11,·,-9,-22,1
CO[C@H]1CN(C)C(=O)c2ccc(NC(C)=O)cc2OC[C@@H](C)N(C(=O)c2ccccc2)C[C@@H]1C,12,·,·,·,·,-6
O=C1N(c2ccccc2C(F)(F)F)O[C@@]1(c1ccccc1)C1CCCCC1,4,-7,19,4,57*,40
COc1ccc(OC)c(N/C=C/C(=O)c2ccccc2)c1,81*,34,53,-4,73*,78*
O=c1cccc2n1Cc1cc3ccccc3nc1-2,-101,-44,-35,9,-242,-91
Cc1ccc(NC(=O)c2ccc(S(=O)(=O)N(C)c3ccccc3)cc2)cc1S(=O)(=O)N1CCOCC1,27,64,3,-1,4,65*
COc1ccc(/C=N/NC(=O)C(=O)N2CCCCCC2)cc1,3,8,7,-6,4,-11
C[C@@H]1CN([C@H](C)CO)C(=O)c2c(c3ccccc3n2C)-c2ccccc2CO[C@H]1CN(C)C(=O)Nc1ccc(-c2ccccc2)cc1,0,·,·,·,·,45
C=Cc1ncc(OC)c2c1[nH]c1ccccc12,·,12,82*,24*,81*,·
C[C@H]1CCCCO[C@@H](CN(C)S(=O)(=O)c2ccc(Cl)cc2)[C@@H](C)CN([C@@H](C)CO)C(=O)c2cc(NC(=O)CCC(F)(F)F)ccc2O1,7,·,·,·,·,73*
COc1ccc(NC(=S)N(CCN(C)C)C(C)c2ccncc2)cc1Cl (stereo not drawn),7,46,-5,0,54*,-19
O=C1Cc2ccccc2C(=O)N1Nc1ccccc1,-8,2,4,-10,-6,-31
C[C@@H]1CN([C@H](C)CO)S(=O)(=O)c2ccc(C#Cc3ccncc3)cc2O[C@H]1CN(C)C(=O)Nc1ccc2c(c1)OCO2,19,·,·,·,·,91*
CCOC(=O)Nc1ccc2c(c1)N(C(=O)CCN1CCOCC1)c1ccccc1S2,-1,3,-1,1,11,-7
O=C(Nc1nc2c(F)cccc2s1)c1ccc([N+](=O)[O-])o1,-105,-26,·,-2,-170,19
Cc1ccc(S(=O)(=O)Nc2ccc3c(c2)CC(=O)N([C@H](C)CO)C[C@@H](C)[C@@H](CN(C)Cc2ccc(Cl)c(Cl)c2)O3)cc1,4,·,·,·,·,30
O=C(C[C@H]1C=C[C@H](NC(=O)C2CCOCC2)[C@H](CO)O1)Nc1ccc(-c2ccccc2)cc1,0,·,·,·,·,18
COc1ccc(S(=O)(=O)N(C)C[C@@H]2Oc3ccc(NC(=O)CCCN(C)C)cc3CC(=O)N([C@@H](C)CO)C[C@@H]2C)cc1,-9,·,·,·,·,-4
O=C(CNc1cccc2ccccc12)N/N=C/c1ccc([N+](=O)[O-])o1,36,15,75*,7,0,49
SMILES,EWS-Fli block,Shn3 inh set2,TRPM1 prom inh,ABHD5 PLIN5 PPI,Peg3 promoter,PAX8 reporter
O=C(NCc1ccco1)c1cccc2ccccc12,·,1,-1,2,6,·
CC(C)CC(N)c1csc(Nc2ccc(C(F)(F)F)cn2)n1 (stereo not drawn),21,12,·,1,102*,19
O=C(C[C@@H]1C[C@H]2c3cc(NC(=O)Nc4ccc(C(F)(F)F)cc4)ccc3O[C@H]2[C@H](CO)O1)NCc1ccc(Cl)cc1,23,·,·,·,·,94*
Cc1cccnc1CN1CCN(C(=O)c2cc(COc3ccc4ncccc4c3)on2)CC1,4,88*,9,0,-4,1
CCC(=O)Nc1ccc2c(c1)C(=O)N(C)C[C@@H](OC)[C@@H](C)CN(Cc1ccncc1)[C@H](C)CO2,-1,·,·,·,·,10
C[C@H]1CN([C@@H](C)CO)S(=O)(=O)c2ccc(/C=C/c3ccccc3)cc2O[C@@H]1CN(C)C(=O)Nc1cccc(F)c1,21,·,·,·,·,62*
O=C(C[n+]1ccc(C(=O)N/N=C/c2ccc(OCc3ccccc3)cc2)cc1)c1ccccc1,-57,-107,-129,26*,-181,·
OC(c1cc(C(F)(F)F)nc2c(Cl)cc(Cl)cc12)C1CCCCN1 (stereo not drawn),33,4,-10,-3,109*,15
CCCNC(=O)N1CCC2(CC1)CN(Cc1cccc(F)c1)[C@H](CO)c1[nH]c3cc(OC)ccc3c12,12,·,·,·,·,·
COc1cc(C(=O)Nc2ccc(C)cc2)c2ccccc2n1,54*,11,37,-3,-35,33
N#C/C(=C\c1cccn1-c1ccccc1)C(=O)NC1CCCCC1,62*,3,14,-5,27,21
Cc1cc(C)n(CCCN2CCC(C(=O)Nc3cccc(-c4cccc(F)c4)c3)CC2)n1,28,6,62*,8,69*,20
O=C1[C@H](Cc2ccccc2)NCCCC[C@H](c2ccc(Cl)cc2)N1Cc1ccccc1,6,5,1,2,32,22
CC1CCCC(NCC(O)COC(c2ccc(F)cc2)c2ccc(F)cc2)C1C (stereo not drawn),41,28,86*,10,104*,?
O=C(NCC1CCCCC1)C1(CC2CC(c3cccc(Br)c3)=NO2)CCNCC1 (stereo not drawn),14,-23,65*,14,99*,4
CCCCN(C(=O)c1ccco1)c1c(N)n(CCC)c(=O)[nH]c1=O,-5,-7,-14,-6,8,12
C/C=C/c1ccc2c(c1)O[C@H](CN(C)C(=O)CN1CCOCC1)[C@@H](C)CN([C@@H](C)CO)S2(=O)=O,-2,·,·,·,·,·

# Screening results: PubChem, several laboratories
